Screening results: PubChem BioAssay, several laboratories
A selection: hits, their analogues and other compounds. The true share with any hit is near 3.8%.
HSF1 inhib = HSF1 inhibition; activity change, negative = inhibition, % at 7.5 µM (by protocol); hit rate 0.77% among 300,000; NIH3T3-HGL HSE-luciferase, MG132-induced, luminescence 8 h; stronger effect = lower value; AID 2098;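 active = more than half of replicate wells show activity change below -50%, luminescence cut by over half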;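 note: luciferase reports HSF-1 transcriptional activity via heat shock element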
NALP1 yeast inh = inhibitors of NALP1 inflammasome in yeast; S. cerevisiae NALP1/ASC/caspase-1 growth, X-gal OD620, 72 h; inhibition, % at 10 µM; hit rate 0.61% among 280,000; AID 2071; in the data active = inhibition mostly above about 24%, no sharp cut-off; inactive = mostly below about 32%
HSP90 inh = HSP90 refolding inhibition in rabbit reticulocyte lysate; luciferase refolding luminescence, 3 h; inhibition, % at 5.6 µM; hit rate 0.91% among 290,000;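 active = inhibition above the screen-wide mean plus 3 SD, computed separately per campaign, cut at about 16% in these data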;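 note: inhibitors lower the luminescence because luciferase stays unfolded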
Hsp70 act = transcriptional activators of Hsp70. HeLa Hsp70 promoter luciferase reporter, luminescence; scaled: vehicle 0, proteasome-inhibitor control 100%. hit rate 0.04% among 200,000. activation, % at 10 µM. AID 1203;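 active = activation above the mean across all tested compounds plus 3 SD, cutoff set per campaign, cut at about 5.5% in these data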
p-CIP stab down = p/CIP protein destabilization; Q05BA5; F442A p/CIP-EGFP cells, EGFP fluorescence, 16 h; decrease of EGFP signal, % at 10 µM; hit rate 0.01% among 290,000; AID 1984;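 active = EGFP signal decrease of at least 30% at 10 µM or well 3 SD below plate mean, unless failing retest; inactive = the rest, including hits failing retest or dose response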
HSF1 activator = increases HSF-1 driven luciferase reporter signal; hit rate 1.7% among 300,000; activation, % at 9 µM; NIH3T3-HGL HSF-1 luciferase reporter, MG132, 8 h; 100% = twice DMSO control signal;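 active = mean replicate activation of at least 50% with a set share of replicates each reaching 50%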
Large screens that a line does not name were inactive.

CCC(C)N(C(=O)C(F)(F)F)C(C(=O)NC1CCCCC1)c1ccncc1 (stereo not drawn)	HSF1 inhib -52
O=C(NC(=C(Cl)Cl)S(=O)(=O)c1ccc(Cl)cc1)c1ccccc1	HSF1 activator 67 (no result: NALP1 yeast inh, Hsp70 act)
CCc1cc(SC#N)cc(C)c1NC(=O)CCl	HSF1 activator 113
Cc1cccc(C(=O)Nc2nnc(S(=O)(=O)N3CCC(C)CC3)s2)c1	NALP1 yeast inh 40 (no result: Hsp70 act)
COc1ccc(Br)cc1C(C[N+](=O)[O-])c1c(N)n(C)c(=O)n(C)c1=O (stereo not drawn)	none (no result: NALP1 yeast inh, Hsp70 act)
COc1cc(C2Nc3ccc4ccccc4c3C3=C2C(=O)CC(C)(C)C3)ccc1OC(C)C(=O)O (stereo not drawn)	none (no result: Hsp70 act)
O=S(=O)(c1cccs1)N1CCN(c2ccc(O)cc2)CC1	NALP1 yeast inh 35 (no result: Hsp70 act)
O=C(c1ccco1)N(Cc1cc2ccccc2[nH]c1=O)C1CCCCC1	HSF1 inhib -82
CNc1cc(CSc2ccc(Cl)cc2)nc(C)n1	HSF1 activator 71
O=C(CSc1nccn(-c2ccc(F)c(F)c2)c1=O)NC1CCCC1	HSF1 activator 62 (no result: NALP1 yeast inh, HSP90 inh, Hsp70 act, p-CIP stab down)
CCC[C@H]1COCCS(=O)(=O)N1Cc1ccccc1	none (no result: Hsp70 act)
O=C(CCc1[nH]c2ccccc2c1Sc1ccccc1)NCCO	none
CC(C)C[C@H]1CNC(=O)C(=O)N1C[C@H](C)NC(=O)Cc1ccccc1	none (no result: Hsp70 act)
Cc1nc2ccccc2c(N)c1C(=O)/C=C/c1ccccc1	HSF1 activator 63.9 (no result: Hsp70 act)
COC(=O)/C(=C\C(=O)c1ccccc1)Nc1ccc(OC)cc1	HSF1 activator 50.6 (no result: Hsp70 act)
CC(c1nc2ccccc2n1Cc1ccccc1)N1CCCCC1 (stereo not drawn)	none (no result: Hsp70 act)
COc1ccccc1N1CCN(C(=O)c2oc3c(c2C)C(=O)CC(C)(C)C3)CC1	none (no result: Hsp70 act)
Cc1cccc(NC(=S)N(CCN(C)C)C(C)c2cccnc2)c1 (stereo not drawn)	HSF1 activator 60.1
CCOC(=O)NC(N(O)c1cccc(Cl)c1)C(Cl)(Cl)Cl (stereo not drawn)	none (no result: Hsp70 act)
COc1cc(Cl)ccc1OCc1cc(C(=O)NCCCN2CCCC2=O)no1	none (no result: Hsp70 act)
CC(=O)c1ccc(OCc2cc(C(=O)N3CCN(C4CCCC4)C(=O)C3)no2)cc1	none (no result: Hsp70 act)
COc1cccc(-n2cnc3sc(-c4ccccc4)cc3c2=O)c1	HSF1 activator 53.9 (no result: NALP1 yeast inh, HSP90 inh, Hsp70 act, p-CIP stab down)
O=C(CN1CCCCC1)N1N=C(c2cccs2)CC1c1cccs1 (stereo not drawn)	none
CN1CCN(C(=O)c2ccc3c(Cl)c4c(nc3c2)CCCC4)CC1	HSF1 activator 136.1 (no result: Hsp70 act)
CCc1cc(SC#N)cc(C)c1N	none
Cc1ccc2oc(-c3ccccc3)nc2c1	HSF1 activator 69.1
CCOc1cccc(-c2nc3cc(C)ccc3o2)c1	none
COc1cc(OC)cc(C(=O)O/N=C(\N)c2cccc(C)c2)c1	NALP1 yeast inh 43 (no result: Hsp70 act)
Cc1cc(C)c(S(=O)(=O)N2CCOC2CNC(=O)C(=O)NCCN2CCOCC2)c(C)c1 (stereo not drawn)	none (no result: Hsp70 act)
CCOC(=O)c1sc(NC(=O)c2cc3ccccc3o2)nc1C	none
O=C(Nc1ccc(-c2nc3ccccc3o2)cc1)C1CCCO1 (stereo not drawn)	none
COc1ccc(CN2CCC(n3nccc3NC(=O)c3cccc(F)c3)CC2)cc1O	none (no result: Hsp70 act)
CCC(=O)Oc1ccc2c(c1)OC1(OC(C)=O)OC(C)CC1=C2C (stereo not drawn)	none (no result: Hsp70 act)
CCOc1ccccc1N(CC(=O)NCC1CCCO1)C(=O)CCC(=O)Nc1nccs1 (stereo not drawn)	none (no result: Hsp70 act)
CC1=NN(c2ccccc2)C(=O)C1N=Nc1ccccc1 (stereo not drawn)	none
COc1ccc(N2C(=O)Cc3ccccc3C2=O)cc1	none (no result: Hsp70 act)
O=C(NCC(c1cccs1)N1CCOCC1)C1CCN(S(=O)(=O)c2c(Cl)cccc2Cl)CC1 (stereo not drawn)	none (no result: NALP1 yeast inh, HSP90 inh, Hsp70 act, p-CIP stab down)
COc1ccc(N2CCN(C(=O)CCNS(=O)(=O)c3ccc4c(c3)CCC(=O)N4)CC2)cc1	none (no result: HSF1 inhib, HSF1 activator)
Cc1ccc(C(c2nnnn2C2CCCC2)N2CCc3ccccc32)cc1 (stereo not drawn)	HSF1 activator 59.5
CCOC(=O)c1c(C)oc2c1c(C=NCc1ccccn1)c(O)c1ccccc12	none (no result: HSF1 inhib, HSF1 activator)
Cc1ncoc1C(=O)Nc1ccc(Oc2ccccc2)cc1	HSF1 activator 52.4
COc1ccccc1Oc1cc(C#N)c(C#N)cc1-n1nnc2ccccc21	HSF1 activator 78.7
Clc1ccc(-c2nnc(CCc3ccccc3)o2)c(Cl)c1	HSF1 activator 69
N=C1C(c2nc3ccccc3c(=O)[nH]2)=C(O)CN1c1ccccc1	NALP1 yeast inh 38 (no result: HSF1 inhib, HSF1 activator)
O=C(NCCCN1CCC(Cc2ccccc2)CC1)C1CC(=O)N(C2CCCC2)C1 (stereo not drawn)	HSF1 inhib -62.0
CC(=O)c1cccc(NC(=O)CN2C(=S)NC(C)(C)CC2C)c1 (stereo not drawn)	HSF1 inhib -62.0
O=C(CN1CCN(C(c2ccccc2)c2ccccc2)CC1)NCc1ccccc1	none
COc1cc(OC)c(OC)cc1CN(C)CCc1ccccn1	HSF1 activator 74
Cc1csc(NC(=O)/C=C/c2ccco2)n1	HSF1 activator 57.1
COCCN(C(=O)COC(=O)/C=C/c1ccc(C(F)(F)F)cc1)c1c(N)n(Cc2ccccc2)c(=O)[nH]c1=O	HSF1 inhib -66.8 (no result: NALP1 yeast inh, HSP90 inh, Hsp70 act, p-CIP stab down)
N#CC1=C(N)Oc2n[nH]c(-c3cccs3)c2C1c1ccncc1 (stereo not drawn)	none
Cc1noc(C)c1CSc1ncnc2sc3c(c12)CCC3	HSF1 inhib -73
COc1cc(/C=C(/C(=O)c2cccs2)c2nc3ccccc3[nH]2)cc(OC)c1O	HSF1 activator 351.3
O=C(Nc1nc2ccccc2s1)Nc1ccc(F)cc1F	HSF1 activator 50.2 (no result: Hsp70 act)
CCCn1c(N2CCN(CC(=O)NCc3cccs3)CC2)nc2ccccc21	HSF1 inhib -71.8
O=C(OCC(=O)N1CCCC1=O)c1nc(Cl)c(Cl)c(Cl)c1Cl	none (no result: Hsp70 act)
S=C(N/N=C/c1ccc2ncccc2c1)Nc1cccnc1	HSF1 inhib -65
NS(=O)(=O)c1ccc(Nc2nc(-c3ccc(F)cc3)cs2)cc1	none
COc1ccc(Cl)cc1C(=O)O/N=C(\N)c1ccccn1	none (no result: Hsp70 act)
CCN(CC)C(=O)Cn1nc(-c2ccncc2)nc1SCC(=O)Nc1ccc(OC)cc1	HSF1 activator 58.1 (no result: Hsp70 act)
COc1ccccc1-c1nnc(-c2ccc(C)cc2)o1	HSF1 activator inconclusive (no result: NALP1 yeast inh, HSP90 inh, Hsp70 act, p-CIP stab down)
Cc1cccc(Oc2ccc(Cl)cc2N)c1	none
COc1ccc(NC(=O)NC2(C(=O)N3CCN(C)CC3)CCCCC2)cc1	none (no result: Hsp70 act)
C=CCNC(=S)NN=C1CCC(c2ccccc2)CC1 (stereo not drawn)	none (no result: Hsp70 act)
Cc1cccc(CC(=O)NCC2CCCCC2)c1	none (no result: Hsp70 act)
COc1ccc(-n2nc3c(c2NC(=O)CCCl)CSC3)cc1	none (no result: Hsp70 act)
